Screening results from PubChem BioAssay.
A selection: hits, their analogues and other compounds. The true share with any hit is near 11%.
PI5P4K alpha inh: PI5P4K alpha (human) kinase inhibition; PI5P4Kalpha enzyme, ADP-Glo luminescence, 60 min; active compounds read low; actives 1.2% (n = 330,000); AID 652105; max response, %; P48426; active = max response of -50% or lower; inconclusive = between -30% and -50%; inactive = -30% or higher; note: value at the top dose of about 77 µM
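qHTS, 1536-well: enzyme/substrate mix, compound by pin tool, 5 microM ATP final; RT 60 min; ADP-Glo reagents 1 (45 min) then 2 (30 min); luminescence.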
JMJD2A Tudor: JMJD2A Tudor domain (human) inhibition; actives 4.4% (n = 390,000); AlphaScreen JMJD2A-Tudor / H3K4me3 peptide binding; Potency, µM (highest dose often 114 µM), usual class: inhibitors; O75164; note: nearly all actives have a fitted effect of over 50% in size
HP1b binding inh: HP1-beta chromodomain-methylated histone interaction inhibition; P83916; AlphaScreen HP1-beta / biotin-H3K9me3 peptide binding; Potency, µM (doses to about 114 µM), hits mostly inhibitors; actives 0.56% (n = 390,000); AID 540317; note: nearly all actives have a fitted effect of over 70% in size
Target sequence (P83916 whole entry, looked up): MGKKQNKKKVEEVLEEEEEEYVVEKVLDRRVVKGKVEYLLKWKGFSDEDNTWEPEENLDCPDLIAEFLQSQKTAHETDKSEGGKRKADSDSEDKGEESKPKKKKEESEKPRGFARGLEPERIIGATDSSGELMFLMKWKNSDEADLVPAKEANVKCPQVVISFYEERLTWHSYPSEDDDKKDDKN
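AlphaScreen: HP1-beta (50 nM) preformed 30 min with biotin-H3(1-18)K9me3 peptide (50 nM) in PBS pH 7.4, 0.01% Tween-20. Compound added for 30 min at RT, then streptavidin donor/nickel chelate acceptor beads (10 ug/mL) for 30 min.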
L3MBTL1 block: blocks human L3MBTL1; AlphaScreen L3MBTL1–H3K9me1 peptide binding; actives 0.66% (n = 230,000); Q9Y468; Potency, µM (titrated, usually from 57.1 µM), actives largely listed as inhibitors; AID 485360; note: nearly all actives have a fitted effect of over 60% in size
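AlphaScreen proximity signal between nickel-chelate acceptor and streptavidin donor beads (final 10 ug/mL) reports binding of 50 nM L3MBTL1 to 75 nM biotin-H3 K9me1 peptide; complex incubated with compounds 30 min at room temperature; cefsulodin titration as control.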
BAZ2B inh: inhibitors of human BAZ2B bromodomain | Q9UIF8 | AlphaScreen BAZ2B-H3K14Ac peptide displacement | Potency, µM (titrated, usually from 114 µM), usual class: inhibitors | actives 4.4% (n = 360,000) | AID 504333; note: nearly all actives have a fitted effect of over 60% in size
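AlphaScreen displacement of biotin-H3(5-23)K14Ac peptide (50 nM final) from BAZ2B (50 nM final) in PBS pH 7.4, 0.01% Tween-20; complex preformed 30 min RT, then compounds (top 110 uM) 30 min RT, beads 20 min dark.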
G9a inh: G9a (human) methyltransferase inhibition | AID 504332 | Q96KQ7 | G9a H3K9 monomethylation, AlphaScreen, 2 h | actives 8.8% (n = 350,000) | Potency, µM (doses to about 102 µM), usual class: inhibitors; note: nearly all actives have a fitted effect of over 75% in size
Target sequence (Q96KQ7 913-1193 limits assumed): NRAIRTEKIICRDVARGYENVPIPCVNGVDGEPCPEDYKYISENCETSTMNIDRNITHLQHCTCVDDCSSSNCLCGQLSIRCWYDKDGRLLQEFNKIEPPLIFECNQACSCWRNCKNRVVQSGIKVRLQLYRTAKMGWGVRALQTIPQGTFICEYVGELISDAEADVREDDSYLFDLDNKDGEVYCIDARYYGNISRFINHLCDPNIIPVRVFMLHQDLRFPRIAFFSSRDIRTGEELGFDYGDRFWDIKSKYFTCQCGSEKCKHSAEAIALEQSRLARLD
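AlphaScreen read-out: biotin-H3K9 peptide (500 nM) methylation by 20 nM enzyme with 20 uM SAM, 2 h at room temperature after 15 min compound preincubation; anti-monomethyl H3K9 antibody plus donor/acceptor beads, 10 min dark.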
A number is an active result; – = inactive; ? = inconclusive; · = not tested or not shown; ! = a repeat was not active; [ ] = remark or other dose. Unless noted, calls come from the whole dose curve; as a rule, active = well fitted inhibition curve with a large enough effect; inconclusive = small, poorly fitted or top-dose-only effect; inactive = no such curve, though single readings can be large or run the other way.

SMILES	PI5P4K alpha inh	JMJD2A Tudor	HP1b binding inh	L3MBTL1 block	BAZ2B inh	G9a inh
CSc1nsc(SC)c1NC(=O)Nc1ccccc1C	–	–[11.4 µM]	–	?	–	–
COc1cc(NC(=O)CSc2nc3nc(C)c(Cc4ccc(C)cc4)c(C)n3n2)cc(OC)c1	·	–	–	·	–	–
CCCn1c(N)c(N(CCOC)C(=O)COC(=O)c2ccccc2NCCO)c(=O)[nH]c1=O	–	–	–	–	–	8.9µM
c1ccc(Cn2nnnc2C(c2ccccc2)N2CCN(Cc3ccncc3)CC2)cc1 (stereo not given)	·	?	–	·	·	·
COc1ccc(CN(Cc2ccccc2)C(=O)c2ccncc2)cc1COc1ccc(NC(C)=O)cc1	·	?	–	·	·	·
O=C(Nc1nc(-c2cccs2)cs1)c1ccc(Cl)cc1	–	–	–	·	–	32µM
COc1ccc(N2CCN(C(C)C(=O)N3CC(C)OC(C)C3)CC2)cc1 (stereo not given)	–	0.891µM	?	·	56.2µM	44.7µM
Cc1ccn2c(NC3CCCCC3)c(-c3ccc(C)o3)nc2c1	·	?	–	·	·	·
CCOc1ccc(-c2cc3c(=O)n(CC(=O)NCc4ccccc4)ccn3n2)cc1	·	?	–	·	–	–
COc1cc(C2/C(=C(\O)c3ccc4c(c3)CC(C)O4)C(=O)C(=O)N2CCCn2ccnc2)ccc1O (stereo not given)	–	–[11.4 µM]	–	–	–	–
CC1CCN(CCOc2ccc(Cl)c(Cl)c2)CC1	–	10µM	?	–	–	?
COc1cccc2c1Oc1ncccc1N(C(=O)CCC(=O)NCc1ccc(C)cc1)C2	–	–	–	·	–	5.6µM!
O=C(O)c1cc(N2N=C(C(F)(F)F)/C(=C/C=C/c3ccco3)C2=O)ccc1Cl	-93.2	1µM	1.58µM	1µM	12.6µM	2.51µM
CC(C)CNC(=S)N1CCN(Cc2ccc3c(c2)OCO3)CC1	–	20µM	25µM	–	22µM	16µM
Cn1nccc1C(=O)Nc1ccc(OC(=O)c2ccnn2C)cc1	·	–	–	·	–	1.6µM
Cc1ccn2c(Nc3ccc4c(c3)OCO4)c(-c3ccc(C)o3)nc2c1	·	?	–	·	–	15.8µM
CCOc1ccccc1NC(=O)c1c(NC(=O)Cc2ccccc2)sc2c1CCCC2	·	–	–	·	–	–
Cc1cccnc1NCc1ccc(O)c2ncccc12	–	22µM	–	28µM	13µM	1.8µM
COc1cc2c(cc1OC)C(c1ccc(Cl)cc1)N(c1cccc(C#N)c1)C(=O)C2 (stereo not given)	·	–	–	·	–	–
COc1ccc(CCNCC(=O)Nc2ccc(OC(F)(F)F)cc2)cc1OC	–	20µM	?	–	?	32µM
O=C(c1ccc(Br)o1)N1N=C(c2ccc(Cl)cc2)CC1c1ccco1 (stereo not given)	?	?	?	·	?	50µM
COCc1c(C(=O)N/N=C/c2c[nH]c3ccccc23)nnn1-c1nonc1N	–	–	–	·	–	–
CCOc1ccc2nc(NC(=O)c3ccc(OCC4CCCO4)cc3)sc2c1 (stereo not given)	–	–	–	–	–	45µM
CC(=O)Nc1ccc(N=Nc2c(C)[nH]n(C(N)=S)c2=O)cc1	–	–	–	·	–	45µM
O=C(NCCC(=O)N1CCN(S(=O)(=O)c2ccc(Cl)cc2)CC1)Nc1ccccc1	–	–	–	–	–	50µM
SMILES	PI5P4K alpha inh	JMJD2A Tudor	HP1b binding inh	L3MBTL1 block	BAZ2B inh	G9a inh
Cc1ccc(NC(=O)CSc2nc(-c3cccs3)nc3cc(=O)[nH]n23)cc1C	·	79µM	–	?	50µM	–[12.7 µM]
CCc1sc(-c2cc3cccc(OC)c3oc2=O)nc1-c1ccccc1	·	–	–	·	·	·
CCN(CCNC(=O)C1CCN(S(=O)(=O)CC)CC1)c1ccccc1	·	–	–	–	–	?
Cn1c(=O)[nH]c2cc(-c3noc(-c4ccc(C#N)cc4)n3)ccc21	·	–	–	·	–	–
Cc1nc2ccc(S(=O)(=O)N(C)CC(=O)NCc3ccc(N(C)C)cc3)cc2s1	–	?	–	·	?	50.1µM
COc1ccc(CN(C)CCc2ccccn2)c(OC)c1OC	–	1µM	?	–	28µM	–[2.33 µM]
COc1cccc(C(=O)N2c3cc(C)ccc3C(C)(c3ccccc3)CC2(C)C)c1 (stereo not given)	·	–	–	·	–	–
O=S(=O)(c1cccs1)N1CN(Cc2ccco2)c2nc3ccccc3nc21	–	?	–	?	?	39.8µM
